Screening results: PubChem BioAssay, National Center for Advancing Translational Sciences (NCATS)
Shown are actives, neighbours in structure and some others; about 8% of the full set was active somewhere.
SW480 rerep – A quantitative high throughput screen for small molecules that induce DNA re-replication in SW480 colon adenocarcinoma cells; SW480 DNA re-replication, Hoechst DNA content imaging, 48 h; Potency, µM (series often up to 46.1 µM), without a hit: at the highest dose re-replication activation, usual class: activators; 1.8% of 340,000 active; AID 624297, 2012; note: % of control where 0% means no effect; nearly all actives have a fitted effect of over 55% in size
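Hoechst fluorescence of nuclei (405 nm excitation, 500-530 nm emission) measured by plate-scanning imager after 48 hr compound exposure at 37 C; re-replication scored as increased number of nuclei with elevated intensity.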
KB-V1 MDR tox – qHTS assay for MDR1-selective chemotherapeutics: Primary screen using the drug-selected MDR subline cells KB-V1. KB-V1 MDR cells viability, CellTiter-Glo, 72 h. Potency, µM (highest dose often 46.1 µM), most hits filed as cytotoxic. 3.4% of 400,000 active; note: % is set by controls: 0 for no effect and ±100 for the full control effect; nearly all actives have a fitted effect of over 60% in size
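Drug-selected KB-V1 cells, grown in DMEM lacking phenol red with 10% FBS, receive compound titrations; after three days at 37 degrees C, surviving cell ATP is quantified by CellTiter-Glo luminescence and responses normalized and curve-fitted.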
HT1080 IDH1KD tx – qHTS for induction of synthetic lethality in tumor cells producing 2HG: qHTS for the HT-1080-IDH1KD cell line; HT-1080 IDH1 knockdown viability, ATP luminescence, 48 h; Potency, µM (series often up to 46.1 µM), for the others: at the highest dose activity, negative = toxicity, actives largely listed as cytotoxic; 2% of 360,000 active; AID 686971, 2013;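 note: 0% = DMSO wells and -100% = cell-free medium wells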
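Luminescent ATP read-out (CellTiter-Glo, 10 min at room temperature) after 48 h compound exposure at 37 °C gave viability of IDH1-knockdown HT-1080 cells. Activity was normalised to DMSO and cell-free wells, then fitted as concentration-response curves.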
KB-3-1 cytotox – qHTS assay for MDR1-selective chemotherapeutics: Primary screen using the parental adenocarcinoma cell KB-3-1 | Potency, µM (top dose mostly 46.1 µM), actives largely listed as cytotoxic | KB-3-1 viability, CellTiter-Glo ATP luminescence, 72 h | AID 1347075, 2019 | 1.4% of 400,000 active; note: % is set by controls: 0 for no effect and ±100 for the full control effect; nearly all actives have a fitted effect of over 60% in size
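KB-3-1 cells, DMEM (no phenol red) + 10% FBS; compound by pin transfer, 72 h, 37 °C. Readout: CellTiter-Glo luminescence after 10 min. Data normalized, curve-fitted.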
HT1080-NT tox – qHTS for induction of synthetic lethality in tumor cells producing 2HG: qHTS for the HT-1080-NT fibrosarcoma cell line; 1.6% of 360,000 active; HT-1080-NT fibrosarcoma viability, CellTiter-Glo ATP luminescence, 48 h; Potency, µM (titrated, usually from 46.1 µM), for inactives: top-dose activity, negative = less viability, actives largely listed as cytotoxic;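 note: NT is the 2HG producing partner of a matched IDH1 knockdown line; 0% = DMSO-treated cells and -100% = media-only wells without cells; nearly all actives have a fitted effect of over 55% in size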
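Fibrosarcoma NT cells, 750 per well in 5% FBS RPMI, were exposed to compound for 48 hours. Viability: CellTiter-Glo luminescence.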
MCF10A rereplic – A quantitative high throughput screen for small molecules that induce DNA re-replication in MCF 10a normal breast cells; MCF 10A DNA re-replication, Hoechst nuclear intensity, 48 h; Potency, µM (doses to about 46.1 µM), for inactives: at the top dose activity, positive = re-replication, usual class: activators; 2.9% of 350,000 active; note: % of control where 0% means no effect; nearly all actives have a fitted effect of over 50% in size
The depositor's hits bear a star; i = inactive; ? = inconclusive; . = no result given. Calls come from the whole dose curve; as a rule, active = well fitted curve in the direction sought with a large enough effect; inconclusive = small, poorly fitted or top-dose-only effect, or another doubt; inactive = no such curve, though single readings can be large; an effect the other way counts as inactive or inconclusive. Potency is the fitted concentration of half-maximal effect.

SMILES	SW480 rerep	KB-V1 MDR tox	HT1080 IDH1KD tx	KB-3-1 cytotox	HT1080-NT tox	MCF10A rereplic
Cc1noc2ncnc(N3CCCC(C(=O)NC(C)C)C3)c12 (centres undefined)	.	i	.	i	.	.
Cc1ccc(Sc2c([N+](=O)[O-])c(=O)n(C)c3ccccc23)cc1	4%	i	7%	?	4%	5.8µM*
Cc1cc2nc(-c3ccco3)c(Cc3cccc(Cl)c3)n2c(C)c1Br	.	i	21µM*	i	29µM*	.
COc1ccc(-c2cn[nH]c2-c2ccc(OCc3ccc([N+](=O)[O-])cc3)cc2O)cc1	?	3.7µM*	-20%	?	0%	5.8µM*
CCN1CCN(c2ncc3c(n2)CCN(Cc2ccccc2C)C3)CC1	.	i	.	?	.	.
COc1ccc(CN(C(=O)c2snc(C(N)=O)c2N)C(C(=O)NC(C)(C)C)c2ccco2)cc1 (centres undefined)	0%	i	-17%	i	14%	5%
CCOc1ccc(CCNc2ncnc3onc(-c4ccc(Cl)cc4)c23)cc1OCC	.	i	.	i	.	.
O=C1CC(c2ccccc2)CC(O)=C1C=NCc1ccccc1 (centres undefined)	14%	i	-8%	i	0%	?
COc1ccc2c(c1)/C(=C/c1cc(OC)c(OC)c(OC)c1)C(=O)N2	2.6µM*	?	5.8µM*	2.3µM*	5.8µM*	?
N#Cc1ccccc1NC(=O)CSc1nnc(-c2ccccc2)n1-c1ccccc1	23µM*	15µM*	-9%	?	-2%	?
Cc1ccc(-n2nc(C)c3nc(CCC(=O)Nc4cccc(C)c4C)c(=O)n(C)c32)cc1	.	i	.	i	.	.
COc1ccc(CN2C(=O)C(C)Nc3ncnc(N4CCN(c5ccccc5)CC4)c32)cc1 (centres undefined)	15%	i	-4%	i	-5%	8%
Cc1ccc(S(=O)(=O)Nc2nc3ccccc3nc2Nc2cccc(S(=O)(=O)N3CCCC3)c2)cc1	?	?	-26%	?	-23%	21µM*
CCCCn1c(=O)c2oc3ccccc3c2n(CC(=O)Nc2cc(C)ccc2C)c1=O	.	i	.	i	.	.
CCCCNc1c(-c2ccc(SC(C)CC)c(OC)c2)nc2ccc(Cl)cn12 (centres undefined)	21µM*	i	0%	i	6%	23µM*
O=[N+]([O-])c1ccc(-n2nnnc2-c2ccccc2)c([N+](=O)[O-])c1	5.2µM*	18µM*	?	i	?	4.1µM*
Clc1ccc(-c2csc(=Nc3cccnc3)n2CCCn2ccnc2)cc1Cl	0%	10µM*	-23%	15µM*	-25%	?
Cc1cc(C)cc(NC(=O)CN2C(=O)c3ccccc3Sc3ncccc32)c1	.	i	.	i	.	.
O=C(CCC1CCCC1)Nc1cc(C(F)(F)F)ccc1N1CCOCC1	3.7µM*	i	11%	i	0%	-8%
CCOc1ccc(/C=C(\C#N)C(=O)Nc2sc3c(c2C(=O)OC)CCC3)cc1OC	.	i	.	i	.	.
Cc1ccc(C)c(OCC(O)CN2CCC(CN3C(=O)c4cccc5cccc(c45)C3=O)CC2)c1 (centres undefined)	-1%	2.6µM*	0%	18µM*	0%	?
CC(C)C12CN3CC(C(C)C)(CN(C1)C3c1ccc(Cl)cc1)C2=O (centres undefined)	.	i	.	i	.	.
CCOc1ccc2c(c1)-c1c(ssc1=S)C(C)(C)N2C(=O)CSC1=NCCS1	?	8.2µM*	-11%	i	-2%	6%
CCOC(=O)CSc1nnc(CNc2ccc(Cl)cc2)n1-c1ccccc1	1%	i	23%	i	3%	-4%
